SMILES strings stand for the structures. About 83,000 compounds went through this panel and 20% of them were active in at least one assay; those are over-represented in the sample as a whole.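 Interpretation: 100, growth as untreated; towards 0, rising growth inhibition; 0, no net growth; 0 to -100, cell death. Compounds scoring below 10 were considered active.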 The source made the active and inactive calls.

One assay concerns HS 578T breast. As to the kind of experiment: NCI-60 one-dose screen, 48 h (100 = growth as untreated, 0 = no growth, -100 = all killed). To be noted: 10 µM unless noted.
Take `CN(C)c1ccc2nc3ccc(=[N+](C)C)c([N+](=O)[O-])c-3sc2c1`: the growth is 37% (inactive).
For the compound `COc1cc(C(=O)/C=C/c2c(Cl)nc3sccn23)cc(OC)c1OC`, the growth is 61% (inactive).
`CNc1ccc(Nc2cccc(C)c2)c2c1C(=O)c1ccccc1C2=O`: the growth was 101% (inactive).
For the compound `Cc1cc(O)c(C2=NN(c3ccc(S(N)(=O)=O)cc3)C(c3ccccc3O)C2)cc1Cl` (centres undefined), the growth was 8.33% (active).
As to `CCN1C(=O)N(CC)C2Nn3c(s/c(=C4\C(=O)N(CCC(C)C)c5ccccc54)c3=O)=NC21` (centres undefined), the growth was 81.4% (inactive).
Take `C=C(C)[C@@H]1CC[C@]2(N=C=O)CC[C@]3(C)[C@H](CC[C@@H]4[C@@]5(C)Cc6c([nH]c7ccccc67)C(C)(C)[C@@H]5CC[C@]43C)[C@@H]12`: the growth is 92% (inactive).
Same read-out and setting: next, `O=C1CSC(c2c(Cl)cccc2Cl)N1c1nc(Cl)cc(=O)[nH]1` (centres undefined): 109% (inactive); `COc1ccc(OC)c(/C=C/C(=O)N/N=C/c2ccccc2)c1`: 66.5% (inactive).
In the case of `Oc1ccc(-c2nc3ccc4[nH]ncc4c3c3c2CCCC3)c2cccnc12`, the growth is -14.7% (active).
Regarding `Cc1cc(O)c(C2=NN(c3ccc(S(N)(=O)=O)cc3)C(/C=C/c3ccccc3)C2)cc1Cl` (centres undefined), the growth is 39.2% (inactive).
For the compound `COc1ccc(C2=Nn3c(nnc3-c3cc(Cl)cc(Cl)c3Cl)SC2)cc1`, the growth is 11.7% (inactive).
On the same count and under the same terms, next, `O=S(=O)(NCCCNc1cc(-c2c(-c3cccc(O)c3)nc3sccn23)ccn1)c1cccc2ccccc12`: 22.7% (inactive); `c1cc(-c2nnc(SSc3ncnc4nc[nH]c34)o2)ccn1`: 66% (inactive).
Still for that read-out and setting: next, `CC[C@H](C)C(=O)O[C@H]1CCC=C2C=C[C@H](C)[C@H](CC[C@@H]3CC=CC(=O)O3)[C@H]21`: 109% (inactive); `COc1cc(CCC[P+](c2ccccc2)(c2ccccc2)c2ccccc2)c(OC)c(OC)c1OC`: 51.8% (inactive).
In the case of `COc1ccc(C(=O)/C=C/c2sc(Cl)nc2Cl)cc1`, the growth is 58.5% (inactive).
Same read-out and setting: next, `COc1ccc(C(=S)N2CCN(c3cccc(C)c3)CC2)cc1OC`: 103% (inactive); `Cc1cc2nc3ccc(N=Nc4ccc(N(C)C)cc4)cc3n(-c3ccccc3)c-2cc1=N`: -25.3% (active).
Turning to `CC(=O)CC(c1cccs1)c1c(-c2ccccc2)[nH]c2ccccc12` (centres undefined), the growth is 82.1% (inactive).
The same measure, in the same setting: next, `COc1ccc(-n2c(N)c(-c3nc4ccccc4[nH]3)cc(C#N)c2=O)cc1`: 50.1% (inactive); `Cc1ncc(C(=O)Nc2ccc(CN3CCN(C)CC3)c(C(F)(F)F)c2)cc1C#Cc1ccc(N)nc1`: -20% (active).
Turning to `COC(=O)/C=C1\S/C(=N\Nc2ccc([N+](=O)[O-])cc2[N+](=O)[O-])N(C2CCCCC2)C1=O`, the growth is 65.2% (inactive).
Same read-out and setting: next, `COc1c(B(O)O)cc(F)cc1-c1nc2ccc3[nH]ncc3c2c2c1CCCC2`: -2.19% (active).
With `CCCCCCN1C(=O)/C(=c2\sc3n(c2=O)C2C(NN=3)N(CC)C(=O)N2CC)c2ccccc21` (centres undefined), the growth is 4.83% (active).
Still for that read-out and setting: the result for `S=c1nc(-c2ccccc2)oc(=NC2CCCCC2)n1C1CCCCC1` reads 43.1% (inactive); that for `CNC(=O)c1[nH]cc(-c2ccccc2)c1-c1cc(OC)c2c(c1OC)OCO2`, 102% (inactive).
On to `CCCCCCN(CCCCCC)c1ccc(/C=C2/SC(=O)NC2=O)c(C)c1`, for which the growth is 86.8% (inactive).
With `CC(=O)OC[C@H]1OC(Sc2sc(C(=O)c3ccc(Br)cc3)c(N)c2-c2nc3ccccc3s2)[C@H](OC(C)=O)[C@@H](OC(C)=O)[C@H]1OC(C)=O` (some centres undefined), the growth was 95.4% (inactive).
For the compound `N#Cc1ccc(NC(=O)c2sc3nc4c(cc3c2N)C(=O)CCC4)cc1`, the growth was 111% (inactive).
As for `NS(=O)(=O)c1ccc(-n2nc(-c3ccc(Cl)cc3)c3ccccc3c2=O)cc1`, the growth is 88.7% (inactive).
On to `COc1cccc(OC)c1C(=O)N[C@@H]1C(=O)N2[C@@H]1SC(C)(C)[C@@H]2C(=O)O`, for which the growth is 114% (inactive).
Same read-out and setting: the result for `N/C(=N\c1nc2ccccc2s1)NC(=O)Nc1cccc2ccccc12` reads 16.6% (inactive); that for `COc1ccc(/C=C/c2c(C(=O)/C=C/c3ccc(C(F)(F)F)cc3)c(C)nc3ccccc23)cc1`, 1.9% (active).
On to `COc1c(B(O)O)cc(C)cc1-c1nc2ccc3[nH]ncc3c2c2c1CCCC2`, for which the growth is 18.2% (inactive).
Consider `COc1cc(C(=O)c2cc(C)c3[nH]c4ccc(O)cc4c3c2C)cc(OC)c1OC`, for which the growth is 38.1% (inactive).
`COc1ccc(/C=C/c2c(C(=O)/C=C/c3ccc(Cl)cc3)c(C)nc3ccccc23)cc1`: the growth was 34.4% (inactive).
As for `O=c1ccc(N=Nc2ccc([N+](=O)[O-])cc2)ccc1O`, the growth is 34.8% (inactive).

The next assay deals with NCI/ADR-RES ovarian. The assay is described as above. To be noted: 10 µM unless noted.
`CN(C)c1ccc2nc3ccc(=[N+](C)C)c([N+](=O)[O-])c-3sc2c1`: the growth was 7.62% (active).
`COc1cc(C(=O)/C=C/c2c(Cl)nc3sccn23)cc(OC)c1OC`: the growth is 81.4% (inactive).
As for `CNc1ccc(Nc2cccc(C)c2)c2c1C(=O)c1ccccc1C2=O`, the growth was 98.8% (inactive).
Turning to `Cc1cc(O)c(C2=NN(c3ccc(S(N)(=O)=O)cc3)C(c3ccccc3O)C2)cc1Cl` (centres undefined), the growth was 1.92% (active).
`CCN1C(=O)N(CC)C2Nn3c(s/c(=C4\C(=O)N(CCC(C)C)c5ccccc54)c3=O)=NC21` (centres undefined): the growth was 57.8% (inactive).
Same read-out and setting: the result for `C=C(C)[C@@H]1CC[C@]2(N=C=O)CC[C@]3(C)[C@H](CC[C@@H]4[C@@]5(C)Cc6c([nH]c7ccccc67)C(C)(C)[C@@H]5CC[C@]43C)[C@@H]12` reads 83.5% (inactive); that for `O=C1CSC(c2c(Cl)cccc2Cl)N1c1nc(Cl)cc(=O)[nH]1` (centres undefined), 95% (inactive); that for `COc1ccc(OC)c(/C=C/C(=O)N/N=C/c2ccccc2)c1`, 8.51% (active).
As for `Oc1ccc(-c2nc3ccc4[nH]ncc4c3c3c2CCCC3)c2cccnc12`, the growth is 7.95% (active).
For `Cc1cc(O)c(C2=NN(c3ccc(S(N)(=O)=O)cc3)C(/C=C/c3ccccc3)C2)cc1Cl` (centres undefined), the growth was 29.7% (inactive).
Consider `COc1ccc(C2=Nn3c(nnc3-c3cc(Cl)cc(Cl)c3Cl)SC2)cc1`, for which the growth was -20.8% (active).
Consider `O=S(=O)(NCCCNc1cc(-c2c(-c3cccc(O)c3)nc3sccn23)ccn1)c1cccc2ccccc12`, for which the growth is 77% (inactive).
Turning to `c1cc(-c2nnc(SSc3ncnc4nc[nH]c34)o2)ccn1`, the growth is 27.3% (inactive).
On to `CC[C@H](C)C(=O)O[C@H]1CCC=C2C=C[C@H](C)[C@H](CC[C@@H]3CC=CC(=O)O3)[C@H]21`, for which the growth is 90.9% (inactive).
As to `COc1cc(CCC[P+](c2ccccc2)(c2ccccc2)c2ccccc2)c(OC)c(OC)c1OC`, the growth was 77.7% (inactive).
`COc1ccc(C(=O)/C=C/c2sc(Cl)nc2Cl)cc1`: the growth was 1.37% (active).
On the same count and under the same terms, next, `COc1ccc(C(=S)N2CCN(c3cccc(C)c3)CC2)cc1OC`: 5.68% (active).
As for `Cc1cc2nc3ccc(N=Nc4ccc(N(C)C)cc4)cc3n(-c3ccccc3)c-2cc1=N`, the growth is 4.97% (active).
Same read-out and setting: the result for `CC(=O)CC(c1cccs1)c1c(-c2ccccc2)[nH]c2ccccc12` (centres undefined) reads 69% (inactive); that for `COc1ccc(-n2c(N)c(-c3nc4ccccc4[nH]3)cc(C#N)c2=O)cc1`, 77.8% (inactive).
Still for that read-out and setting: the result for `Cc1ncc(C(=O)Nc2ccc(CN3CCN(C)CC3)c(C(F)(F)F)c2)cc1C#Cc1ccc(N)nc1` reads 9.79% (active).
`COC(=O)/C=C1\S/C(=N\Nc2ccc([N+](=O)[O-])cc2[N+](=O)[O-])N(C2CCCCC2)C1=O`: the growth was 29.7% (inactive).
On the same count and under the same terms, next, `COc1c(B(O)O)cc(F)cc1-c1nc2ccc3[nH]ncc3c2c2c1CCCC2`: 16.1% (inactive); `CCCCCCN1C(=O)/C(=c2\sc3n(c2=O)C2C(NN=3)N(CC)C(=O)N2CC)c2ccccc21` (centres undefined): -23.1% (active).
Still for that read-out and setting: next, `S=c1nc(-c2ccccc2)oc(=NC2CCCCC2)n1C1CCCCC1`: 32.5% (inactive).
Regarding `CNC(=O)c1[nH]cc(-c2ccccc2)c1-c1cc(OC)c2c(c1OC)OCO2`, the growth was 101% (inactive).
On to `CCCCCCN(CCCCCC)c1ccc(/C=C2/SC(=O)NC2=O)c(C)c1`, for which the growth was 86.7% (inactive).
Regarding `CC(=O)OC[C@H]1OC(Sc2sc(C(=O)c3ccc(Br)cc3)c(N)c2-c2nc3ccccc3s2)[C@H](OC(C)=O)[C@@H](OC(C)=O)[C@H]1OC(C)=O` (some centres undefined), the growth was 88.4% (inactive).
As to `N#Cc1ccc(NC(=O)c2sc3nc4c(cc3c2N)C(=O)CCC4)cc1`, the growth is 106% (inactive).
Regarding `NS(=O)(=O)c1ccc(-n2nc(-c3ccc(Cl)cc3)c3ccccc3c2=O)cc1`, the growth is 86.2% (inactive).
As to `COc1cccc(OC)c1C(=O)N[C@@H]1C(=O)N2[C@@H]1SC(C)(C)[C@@H]2C(=O)O`, the growth is 101% (inactive).
The same measure, in the same setting: the result for `N/C(=N\c1nc2ccccc2s1)NC(=O)Nc1cccc2ccccc12` reads -7.24% (active); that for `COc1ccc(/C=C/c2c(C(=O)/C=C/c3ccc(C(F)(F)F)cc3)c(C)nc3ccccc23)cc1`, 2.01% (active); that for `COc1c(B(O)O)cc(C)cc1-c1nc2ccc3[nH]ncc3c2c2c1CCCC2`, 55.7% (inactive).
As to `COc1cc(C(=O)c2cc(C)c3[nH]c4ccc(O)cc4c3c2C)cc(OC)c1OC`, the growth was 8.01% (active).
Take `COc1ccc(/C=C/c2c(C(=O)/C=C/c3ccc(Cl)cc3)c(C)nc3ccccc23)cc1`: the growth was 12.4% (inactive).
For the compound `O=c1ccc(N=Nc2ccc([N+](=O)[O-])cc2)ccc1O`, the growth was -1.1% (active).

Source of the values: PubChem BioAssay (NCI).
